High-throughput results as filed in PubChem BioAssay.
HTT prom inh – inhibitors of huntingtin promoter activity. HEK293 HTT promoter firefly luciferase reporter, 24 h. actives 0.93% (n = 48,000). Potency, µM (series often up to 57.5 µM), usual class: inhibitors; note: nearly all actives have a fitted effect of over 50% in size
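HEK293 cells carrying firefly luciferase reporters were seeded at 2,500 per well in Opti-MEM and cultured for 24 h. They were then treated with compounds at up to 57.5 uM final for 24 h at 37 degrees C before Dual-Glo luminescence readout.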
p53null 32C tox – kills p53 null cells at the permissive temperature | H1299-neo p53 null cells, ATP luminescence, 24 h, 32C | Potency, µM (titrated, usually from 46.1 µM), actives largely listed as cytotoxic | actives 0.62% (n = 55,000) | AID 903; note: nearly all actives have a fitted effect of over 55% in size
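Cytotoxicity: H1299-neo (no p53), 32C, 24 h treatment. Concentrations up to 46 uM. Readout cellular ATP, luminescence. Normalization to DMSO basal and tamoxifen 100 uM maximal kill.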
HTT-AS promoter – HTT-AS promoter activation; HEK293 HTT-AS promoter firefly luciferase reporter, 24 h; response scale: percent change from vehicle, -100% = no light; Potency, µM (top dose mostly 57.5 µM), most hits filed as activators; actives 0.24% (n = 48,000); note: nearly all actives have a fitted effect of over 55% in size
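HEK293 cells carrying firefly luciferase reporters were seeded at 2,500 per well in Opti-MEM and cultured for 24 h. They were then treated with compounds at up to 57.5 uM final for 24 h at 37 degrees C before Dual-Glo luminescence readout.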
p53null 39C tox – selectivity test: cytotoxicity in p53 null cells, nonpermissive temperature; H1299 p53-null (neo) cells, 39C, ATPlite viability, 24 h; Potency, µM (highest dose often 46.1 µM), actives largely listed as cytotoxic; actives 0.97% (n = 55,000); note: nearly all actives have a fitted effect of over 50% in size
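ATP-luminescence viability readout (ATPlite, 20 min RT) after 24 hr compound treatment at 39C of H1299-neo or H1299-p53A138V cells; titration up to 46 uM; normalized to DMSO and 100 uM tamoxifen; Hill-fit AC50.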
Each line names hits and unclear results; the compound was inactive in the other large screens. This is a sample that favours compounds with a hit; in the whole collection about 1.9% have one here. Calls come from the whole dose curve; as a rule, active = well fitted curve in the direction sought with a large enough effect; inconclusive = small, poorly fitted or top-dose-only effect, or another doubt; inactive = no such curve, though single readings can be large; an effect the other way counts as inactive or inconclusive.

COc1ccc(-c2cc(=O)c3cc(OCC(=O)OC(C)C)ccc3o2)cc1	p53null 32C tox 3.16µM, p53null 39C tox 5.01µM
Cc1ccc(-n2c(/C=C\c3ccc(F)c(F)c3)nc3ccccc3c2=O)c(C)c1	HTT prom inh 7.08µM
COC(=O)[C@@H]1[C@@H](C(=O)OC)C2(c3ccccc3-c3ccccc32)N(c2ccc(Cl)cc2)N1C#N	p53null 32C tox 22.4µM, p53null 39C tox inconclusive (no result: HTT prom inh, HTT-AS promoter)
CNC(=O)c1ccc(N2C(=S)N(c3ccc(C#N)c(C(F)(F)F)c3)C(=O)C23CCC3)cc1F	HTT prom inh inconclusive (no result: p53null 32C tox, p53null 39C tox)
CCNC(=O)CC1N=C(c2ccc(Cl)cc2)c2cc(OC)ccc2-n2c(C)nnc21 (stereo unspecified)	none (no result: p53null 32C tox, p53null 39C tox)
Cc1sc2c(c1C)C(c1ccc(Cl)cc1)=N[C@@H](CC(=O)Nc1ccc(O)cc1)c1nnc(C)n1-2	none (no result: p53null 32C tox, HTT-AS promoter, p53null 39C tox)
COc1ccc(N(C(=O)Oc2c(C)cccc2C)c2ccnc(Nc3ccc(N4CCN(C)CC4)cc3)n2)c(OC)c1	HTT prom inh inconclusive (no result: p53null 32C tox, p53null 39C tox)
CC(=O)c1cccc(NC(=O)c2cccn(Cc3cccc(C)c3)c2=O)c1	none
COc1ccc(NC(=O)c2cccn(Cc3ccc(Cl)cc3)c2=O)c(OC)c1	HTT prom inh 12.6µM
C=C1C[C@H]2[C@H]3CCC(=O)[C@@]3(C)CC[C@@H]2[C@@]2(C)C=CC(=O)C=C12	none (no result: p53null 32C tox, p53null 39C tox)
Cc1oc(-c2ccc(Cl)cc2)nc1CN1CCC(C(=O)NCCCN2CCN(c3cccc(Cl)c3)CC2)CC1	p53null 39C tox 25.1µM
CCCCOc1ccc(C(=O)NCCc2csc(-c3ccc(OC)cc3)n2)cc1	HTT prom inh 22.4µM
COc1ccc(NC(C)=O)cc1NC(=O)c1cccn(Cc2ccccc2)c1=O	none
CC(O)=C(C#N)C(=O)Nc1cc(Br)ccc1Br	none (no result: p53null 32C tox, p53null 39C tox)
CC(C)(C)c1ccc(C(=O)Nc2ccc3nc(SCC(=O)N4CCCC4)sc3c2)cc1	HTT prom inh 14.1µM, p53null 32C tox 20µM, p53null 39C tox inconclusive
COc1ccc(OCCn2c(NC(=O)c3ccc(OC)cc3)nc3ccccc32)cc1	p53null 32C tox inconclusive, HTT-AS promoter inconclusive
CCCCOc1ccc(CNC(=O)c2cc3n(n2)CCCN(Cc2ccc(C)cc2)C3=O)cc1	HTT prom inh 25.1µM
COc1cccc(C2SCC(=O)Nc3c2c(C)nn3-c2ccc(C)c(Cl)c2)c1OC (stereo unspecified)	HTT prom inh inconclusive
CCOc1ccc(NC(=O)CSc2oc(-c3ccccc3)nc2S(=O)(=O)c2ccc(Cl)cc2)cc1	p53null 32C tox inconclusive, p53null 39C tox 10µM
COc1cccc(/C=C/c2nc3ccccc3c(=O)n2-c2ccc(Cl)cc2)c1OC	HTT prom inh inconclusive
COC(=O)C[C@]1(C(=O)OC)CN(C#N)N(c2ccc(Cl)cc2)C12c1ccccc1-c1ccccc12	p53null 32C tox inconclusive (no result: HTT prom inh, HTT-AS promoter)
CCCCOc1ccc(CN2C(=O)C(=O)c3cc(C)ccc32)cc1OC	p53null 39C tox 20µM
O=C(N[C@@H](COc1ccc2[nH]c(=O)[nH]c2c1)c1ccccc1)c1cccn(Cc2ccc(F)c(F)c2)c1=O	HTT prom inh inconclusive (no result: p53null 32C tox, p53null 39C tox)
N#Cc1cc2c(nc1SCC(=O)Nc1ccc(OC(F)(F)F)cc1)C1CCN2CC1	HTT prom inh 28.2µM
Cc1ccc2oc(-c3ccc(Cl)cc3)c(O)c(=O)c2c1	HTT-AS promoter 2.51µM, p53null 39C tox inconclusive
Cc1cc(NC(=O)c2cccn(Cc3cccc(Cl)c3)c2=O)no1	none
CCOc1ccc(NC(=O)c2cccn(Cc3cccc(Cl)c3)c2=O)cc1	HTT prom inh 15.8µM
C=CCON=C(C[C@H]1O[C@@H]2O[C@]3(C)CC[C@@H]4[C@H](C)CC[C@@H]([C@H]1C)[C@@]24OO3)[C@H]1O[C@@H]2O[C@]3(C)CC[C@H]4[C@H](C)CC[C@@H]([C@@H]1C)[C@@]24OO3	HTT prom inh inconclusive (no result: p53null 32C tox, p53null 39C tox)
CC(C)[C@H]1C(=O)N[C@H](CO)Cc2c[nH]c3cccc(c23)N1C	none (no result: p53null 32C tox, p53null 39C tox)
CCCOc1ccc(C2SCC(=O)Nc3c2c(C)nn3-c2cccc(C)c2)cc1OC (stereo unspecified)	HTT prom inh inconclusive, p53null 39C tox 25.1µM
COc1ccc(-n2c(-c3ccco3)nc3c(cnn3-c3ccc(Cl)cc3)c2=O)cc1	HTT prom inh 35.5µM
CC(=O)c1cccc(NC(=O)c2cc3c(s2)-c2c(C)cccc2OC3)c1	HTT prom inh inconclusive, p53null 32C tox 10µM, p53null 39C tox inconclusive
